Screens (PubChem BioAssay)
CD40 NFkB inh: inhibitors of CD40-induced NF-kB signaling, primary screen, BL2 cells, luciferase reporter, single point. CD40L-induced, 4 h. inhibition, % at 10 µM. 83,000 compounds, 0.94% hits. AID 1053188, 2014;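 active means mean inhibition of at least 50% with a set share of replicates also reaching that level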
Of the large screens only hits and unclear results are named; the others gave an inactive call; [ ] = remark or other dose. The entries come from a sample that favours hits as a whole.

O=C(C1CCCC1)N1CC(=O)N2[C@H](CO)[C@@H](c3ccc(C#CCc4ccccc4)cc3)[C@@H]2C1	none
Fc1ccc(CN2C3CN(CC(F)(F)F)CC2C3c2ccc(Br)cc2)cc1 (configuration not stated)	none
O=C(Cc1cccnc1)N1CC(=O)N2[C@@H](CO)[C@H](c3ccc(C#CC4CCCC4)cc3)[C@@H]2C1	none
O=C(C1CCOCC1)N1CC(=O)N2[C@H](C1)[C@@H](c1ccc(C#CCc3ccccc3)cc1)[C@@H]2CO	CD40 NFkB inh 58[25 µM]
COc1ccc(C(=O)Nc2ccc3c(c2)OCCO3)c(OC)c1	none
CO[C@H]1CN(C)C(=O)c2cc(NC(=O)C3CCCC3)ccc2OC[C@H](C)NC[C@H]1C	none
O=C(C1CCCC1)N1CC(=O)N2[C@H](CO)[C@H](c3ccc(C#Cc4cccc(F)c4)cc3)[C@@H]2C1	none
O=C(C1CCOCC1)N1CC(=O)N2[C@@H](CO)[C@@H](c3ccc(C#CCc4ccccc4)cc3)[C@@H]2C1	none
CS(=O)(=O)N1C[C@@H]2C(c3ccccc3)[C@H](C1)N2Cc1ccc(F)cc1 (some centres not stated)	none
N#C[C@@H]1[C@H](c2ccc(-c3cccc(F)c3)cc2)[C@H](CO)N1C(=O)NC1CCCC1	none
Cc1cnc2c(N)cc(C)c(C)c2c1	CD40 NFkB inh 90
N#C[C@H]1[C@H](c2ccccc2C2=CCCCC2)[C@@H](CO)N1S(=O)(=O)c1cccc(F)c1	none
Cc1cnc(NC(=O)COc2ccc3c(c2)CCC3)s1	none
O=C(Nc1ccc(F)cc1)N1C[C@H]2[C@@H](c3ccccc31)[C@H](CO)N2C(=O)Cc1ccccc1	none
CCc1csc(N2[C@H](C#N)[C@H](c3ccccc3C3=CCCC3)[C@H]2CO)n1	none
CSCCC(NC(=O)OC(C)(C)C)C(=O)Oc1ccc2c(=O)c(-c3ccc4c(c3)OCCO4)coc2c1 (configuration not stated)	none
CCOC(=O)Cn1cnc2sc3c(c2c1=O)CCC3	CD40 NFkB inh 56
N#C[C@@H]1[C@H](c2ccc(C#CC3CCCCC3)cc2)[C@H](CO)N1C(=O)Nc1ccc(F)cc1	CD40 NFkB inh 84[25 µM]
O=C(Nc1cccc(N2C(=O)C=CC2=O)c1)c1cccs1	CD40 NFkB inh 99
CC(=O)N(C)C[C@@H]1Oc2ccc(NC(=O)NC(C)C)cc2CC(=O)N(C)C[C@@H]1C	none
N#C[C@@H]1N[C@@H](CO)[C@H]1c1ccc(C#Cc2ccc(F)cc2)cc1	none
CC(C)NC(=O)N1[C@H](C#N)[C@@H](c2ccc(C#CC3CCCC3)cc2)[C@@H]1CO	none
O=C(COC(=O)Cc1ccsc1)Nc1ccc(Cl)cc1F	none
Cc1ccc(-c2ccc([C@H]3[C@H](CO)N4C(=O)CN(C(=O)NC(C)C)C[C@@H]34)cc2)cc1	none
CN(Cc1ccccc1)C(=O)COC(=O)c1cncc(Br)c1	none
C[C@H]1CCc2cnnn2COCCNC1=O	none
CN1[C@@H]2c3ccc(/C=C/c4ccccc4)c(=O)n3C[C@@H]2[C@@H](CO)[C@@H]1C(=O)N1CCCCC1	none
COc1ccc(C#Cc2ccc([C@@H]3[C@H](CO)N4CCCCN(C(=O)Nc5cccc(F)c5)C[C@@H]34)cc2)cc1	CD40 NFkB inh 68[25 µM]
COc1ccccc1CNC(=O)C[C@@H]1C[C@H]2c3cc(NS(=O)(=O)c4ccc(F)cc4)ccc3O[C@H]2[C@@H](CO)O1	none
COc1ccc(C#Cc2ccc([C@@H]3[C@H]4CN(C(=O)Nc5cccc(F)c5)CCCCN4[C@H]3CO)cc2)cc1	none
O=C(c1ccccc1F)N1CC[C@@H]2[C@H]1c1cc(-c3ccccc3)ccc1N[C@@H]2CO	none
CNC[C@H]1Oc2ccc(N(C)C)cc2CC(=O)N(C)C[C@H]1C	none
CC(C)C#Cc1ccc([C@@H]2[C@@H](CO)N3C(=O)CN(C(=O)c4ccc5c(c4)OCO5)C[C@H]23)cc1	none
COCc1cc(=O)[nH]c(Nc2nc3ccccc3o2)n1	none
C=C1C(=O)OC2C1CCC(C)C1C=CC(=O)C12C (configuration not stated)	none
C[C@H](CO)N1C[C@H](C)[C@H](CN(C)Cc2cccc(F)c2)OCc2ccccc2-c2c(n(C)c3ccccc23)C1=O	none
C/C=C/c1ccc([C@H]2[C@@H](CNS(C)(=O)=O)N(CC3CCCC3)[C@H]2CO)cc1	none
N#C[C@@H]1[C@H](c2ccc(C#CC3CCCC3)cc2)[C@H](CO)N1C(=O)c1cccc(F)c1	none
CC(C)NC(=O)N(C)C[C@H]1Oc2ccc(NS(C)(=O)=O)cc2CC(=O)N(C)C[C@@H]1C	none
COc1ccc(OCc2ccc(C(=O)N3CCOCC3)cc2)cc1	none
Cc1[nH]c2ccccc2c1C(c1ccccn1)N1CCC(C(N)=O)CC1 (configuration not stated)	CD40 NFkB inh 62
COC(=O)Cn1cnc2sc3c(c2c1=O)CCCC3	none
COc1ccc2c3c(n(C)c2c1)[C@@H](CO)N(Cc1cccnc1)CC31CN(C(=O)c2cccnc2)C1	none
C[C@H]1CN(C)C(=O)c2cc(N)ccc2O[C@H]1CN(C)C	none
Cc1nnnn1/C(=C\c1ccccc1)C(=O)OCC(=O)Nc1ccc(Cl)cc1F	CD40 NFkB inh 78
O=C(Nc1nnc(C2CC2)s1)C1CC(=O)N(c2ccc3c(c2)OCCO3)C1 (configuration not stated)	CD40 NFkB inh 51
CCSC1=NC(C)(C)C=C(C)N1	none
